Source: PubChem
The list is not random: actives were taken first. Their share in the collection is about 4.1%.
DAX1 inh-1 – NR0B1 (DAX1) inhibition. 340,000 compounds, 0.99% hits. inhibition, % at 6.75 µM. P51843. HEK293 Gal4-DAX1 luciferase reporter, luminescence;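 active = inhibition above the mean over all tested compounds plus 3 SD, cut at about 4.2% in these data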;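 note: 0% = DAX1-transfected cells with DMSO and 100% = empty-vector control cells with DMSO; inhibition shows as a rise in luminescence from relieved DAX1 repression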
Target sequence (P51843 207-470 limits assumed): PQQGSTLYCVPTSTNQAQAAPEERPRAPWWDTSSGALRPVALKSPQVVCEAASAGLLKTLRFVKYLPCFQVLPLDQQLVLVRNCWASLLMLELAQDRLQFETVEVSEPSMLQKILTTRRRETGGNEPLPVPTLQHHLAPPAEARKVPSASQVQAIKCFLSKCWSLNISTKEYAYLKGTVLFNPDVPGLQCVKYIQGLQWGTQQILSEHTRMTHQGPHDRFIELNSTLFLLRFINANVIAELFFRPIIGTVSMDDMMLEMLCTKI
ssDAF-12 act – activators of S. stercoralis DAF-12 nuclear receptor | HEK293 ssDAF-12/GRIP1 lit1-tk-luc reporter, luminescence; % of 3 µM dafachronic acid response | activation, % at 6.8 µM | 370,000 compounds, 1% hits;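 active = activation above the mean over all tested compounds plus 3 SD, cut at about 0.9% in these data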;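 note: 0% = DMSO-only wells and 100% = 3 µM delta7-dafachronic acid wells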
hgDAF12 agonist – hgDAF-12 agonism, primary luciferase screen; HEK293 GAL4-hgDAF12 UAS-luciferase reporter, agonist luminescence; normalized to butyrate control; activation, % at 6.8 µM; 370,000 compounds, 1.8% hits; AID 687014;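 active = activation above a cutoff set at the mean of all screened compounds plus 3 SD, cut at about 10% in these data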;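 note: 0% = DMSO wells and 100% = sodium butyrate wells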
hcDAF12 agonist – H. contortus DAF-12 activation, primary screen; AID 652067; HEK293 hcDAF-12 lit1-tk-luc reporter, luminescence; 0% DMSO, 100% Δ7-dafachronic acid; 370,000 compounds, 1.4% hits; activation, % at 6.8 µM;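 active = activation above the mean of all tested compounds plus 3 SD, cut at about 5.5% in these data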;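 note: 100% = response to 3 µM Δ7-dafachronic acid high control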
DAX1 inh-2 – DAX1 (NR0B1) inhibition, primary screen; inhibition, % at 6.8 µM; HEK293T StAR-luciferase reporter, SF-1/DAX-1 repression relief; AID 652010; 370,000 compounds, 1.1% hits;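 active = inhibition above the mean over all tested compounds plus 3 SD, cut at about 3.6% in these data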;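 note: 0% = DAX-1 cells with DMSO and 100% = cells lacking DAX-1 with DMSO; higher inhibition means more luminescence from relief of DAX-1 repression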
Numbers without * were called inactive; . = not tested or not shown; ! = not confirmed by another sample.

SMILES | DAX1 inh-1 | ssDAF-12 act | hgDAF12 agonist | hcDAF12 agonist | DAX1 inh-2
COc1ccc(-c2nnc(SCC(=O)NN=C/C=C\c3ccco3)n2-c2ccc(OC)cc2)cc1 | . | -2 | 1 | 0 | 0
S=C(c1cccs1)N1CCN(c2ccccc2)CC1 | 5.7* | -1 | -1 | 2 | 0
Cc1ccc(O)c(N=Cc2cccs2)c1 | -1 | 0 | 9 | 5.8* | 1
CCOC(=O)Cc1nc(N2CCN(Cc3cccc4c3OCO4)CC2)c2c(C)c(C(=O)OCC)sc2n1 | . | -2 | 3 | -2 | -3
Nc1[nH]c(C(=O)c2ccc(Br)cc2)c(-c2ccc(Cl)cc2[N+](=O)[O-])c1C(=O)NCCc1c[nH]c2ccccc12 | . | 0 | 2 | 1 | -2
CCOc1ccc(-n2c(SCC(=O)c3ccc4ccccc4c3)nnc2-c2cccc(Cl)c2)cc1 | . | -1 | 3 | -3 | 0
CCC[C@H]1[C@@H](NC(=O)C2CCCCC2)CC[C@@]23CCCN2C(=O)CCC[C@@H]13 | . | -1 | -1 | -1 | .
COc1ccc(C)cc1-n1nnnc1SCC1CCCO1 (stereo not given) | -1 | 0 | -1 | 2 | -1
CCc1nccn1CCC(=O)N1CCc2c([nH]c3ccccc23)C1CC(C)C (stereo not given) | 1 | 0 | 2 | 5.6* | 0
Cc1cc(C)c(-c2nc3ccccc3s2)[nH]1 | -1 | 0 | 2 | 6.3* | 1
O=C(N/N=C/c1coc2ccccc2c1=O)c1cccc([N+](=O)[O-])c1 | -1 | -1 | 1 | 1 | 1
c1ccc2oc(-c3ccn[nH]3)cc2c1 | 5.9* | -1 | 6 | 5 | 1
Cc1cc(/C=C2\SC(=S)NC2=O)c(C)n1-c1cccc(O)c1 | 5.3* | 0 | 7 | 5 | 4
Cc1ccc(C(=O)N/N=C\C=C\c2ccc(Br)cc2)cn1 | 0 | 1.0* | 1 | 6.5* | 0
CCOC(=O)c1cc2c(=O)c3ccccc3oc2nc1C | 2 | -1 | 11* | 3 | 1
COc1cc(/C=N/NC(=O)c2ccoc2C)ccc1O | 3 | 0 | 10* | 2 | 1
O=C(NCCc1ccccc1)C1CCC(Cn2c(=O)c3ccccc3n(Cc3cccc(Cl)c3)c2=O)CC1 (stereo not given) | 6.0* | 0 | 4 | 2 | 0
COc1cccc(/C=C/C(=O)OCC(=O)N2CCCC2)c1OC | 1 | -1 | 3 | 0 | 4.4*
O=C1OC(Cc2ccccn2)C(O)=C1C1=NCCCN1 (stereo not given) | -1 | 0 | 3 | 0 | 1
CCCCCCCCN1C(=O)[C@@H](CC(=O)NCCC(C)C)C[C@@]2(C(=O)OC)C1=C[C@H](C(C)(C)C)O[C@@H]2C | . | -2 | -1 | -1 | 1
O=C1CC(N2CCCC2)=NC(=O)N1c1ccc(Br)cc1 | . | -1 | 2 | 0 | 1
O=S1(=O)c2ccc(N3CCC[C@H]3CO)cc2O[C@@H]2CCN1C2 | . | 0 | -1 | 0 | -1
Cc1ccccc1NC(=O)N1CCCC(c2nc(-c3ccc(C(C)C)cc3)no2)C1 (stereo not given) | -4 | 0 | 11* | 5 | 0
COc1ccc(S[C@]2(C(=O)N3CCN(C(C)=O)CC3)CC(=O)N(C(=O)CCc3ccccc3)[C@@H]2c2ccc(OC)cc2)cc1 | . | -2 | 3 | 3 | -1
O=C(Cn1cnc2ccccc2c1=O)c1ccc(Cl)cc1 | -1 | -1 | 11* | 3 | 1
SMILES | DAX1 inh-1 | ssDAF-12 act | hgDAF12 agonist | hcDAF12 agonist | DAX1 inh-2
O=C(Nc1ccc(Br)cc1)c1cnc[nH]1 | 3 | 0 | 11* | 6.5* | 0
CCN1C[C@@H]2[C@@H]3C(=O)N(C)C(=O)[C@@H]3[C@](CC)(C1=O)N2C(=O)c1ccc(F)cc1 | 4.6* | 0 | 2 | 1 | 1
CSCCCNC(=O)C1CCN(S(=O)(=O)c2ccc3[nH]c(=O)oc3c2)CC1 | . | -2 | -4 | 3 | 0
CCCC(=O)OC[C@H]1CN([C@H](C)c2ccccc2)S(=O)(=O)c2c(F)cccc2O1 | . | 0 | -1 | -1 | 1
CCOC(=O)CSc1nc2cc3c(cc2cc1C)OCO3 | 0 | 0 | -3 | 0 | 0
O=C(O)CSc1nc2c(c(C(F)(F)F)n1)CCCC2 | 5.1*! | -1 | 1 | 0 | 0
Cc1cccc(-c2cccc3c4c([nH]c23)[C@@H]2C[C@H](N(C)C(=O)Nc3ccccc3)[C@H]([C@H](C)O)C(=O)N2CC4)c1 | . | -1 | 0 | -3 | -1
O=C(COc1ccc(Br)cc1)NCc1cn2ccccc2n1 | -1 | 0 | 5 | -2 | 0
CN(C)c1ccc(-c2nc3cc(N)ccc3o2)cc1 | -5 | 1 | 11* | 5.8* | 1
CCOc1ccc(N2C(=O)CC(N3CCN(c4ccc([N+](=O)[O-])cc4)CC3)C2=O)cc1 (stereo not given) | 1 | -1 | 4 | -3 | 0
Nc1c(/C=C2\C=Nc3ccccc32)c(=O)nc2sc(CC(=O)N3CCOCC3)nn12 | 1 | 0 | 6 | 5 | 3.7*
Clc1cccc(Cc2c(C3CCCCC3)nc3c4ccccc4ccn23)c1 | . | 1 | 7 | 6.3* | 3.8*
O=C(Nc1ccc(Br)cc1F)c1ccc2nsnc2c1 | 1 | 0 | 5 | 3 | 1
CC(=O)c1ccc(S(=O)(=O)NCC2CCN(C(=O)C(=O)c3cc4ccccc4o3)CC2)cc1 | . | -1 | 0 | 2 | -1
CC(C)(C)c1ccc(C(=O)NCCN2CCCC2)cc1 | 1 | 1.1* | 2 | 1 | 0
O=C(NCSc1ccnc(SCNC(=O)c2ccccc2)n1)c1ccccc1 | -1 | 0 | -1 | 2 | 1
O=C(N/N=C1\CCCc2oc(C(=O)O)cc21)c1ccccc1 | 0 | 1.7* | 11* | 2 | 1
O=C(NCCc1ccc(Cl)cc1)c1n[nH]c2ccccc12 | 1 | -1 | 7 | -1 | 1
COc1ccnc(CS(=O)c2nc3cc(C(O)(F)F)ccc3[nH]2)c1OC (stereo not given) | 0 | 0 | 3 | 6.1* | 0
C=CCOC/C=C/C#CCN(Cc1ccc(OC)cc1OC)C(=O)Nc1ccccc1 | . | -1 | 0 | -1 | -1
COc1ccc(NS(=O)(=O)c2cc([N+](=O)[O-])ccc2N/N=C/c2c(C)[nH]c3ccccc23)cc1 | 0 | -1 | 1 | 2 | 0
C#CCNC(=O)C[C@@H]1C(=O)N(CCc2ccc(Cl)cc2)C2=CCCCC[C@]21C(=O)OC | . | 0 | 2 | -3 | -1
O=S1(=O)N[C@@H](Cc2ccccc2)COc2cc(NC3CC3)ccc21 | . | -1 | -1 | -1 | -1
C[C@@H]1OCN(C)[C@H]2C[C@H]3c4[nH]c5cccc(-c6cccc(F)c6)c5c4CCN3C(=O)[C@@H]12 | . | -2 | -1 | -2 | 1
Cc1[nH]nc2c1C(c1ccc3c(c1)OCO3)N(Cc1ccccc1)C2=O (stereo not given) | . | -1 | 0 | 0 | -1
COc1ccc(-c2noc(C3CCCN(C(=O)N[C@@H]4C[C@H]4c4ccccc4)C3)n2)cc1 (stereo not given in full) | . | -1 | 8 | 2 | 2
